In the library only some 21% were active in any assay of this set; here they are far more common.
ELG1 repair inh: qHTS screen for small molecules that inhibit ELG1-dependent DNA repair in human embryonic kidney (HEK293T) cells expressing luciferase-tagged ELG1; HEK293T ELG1-luciferase reporter, luminescence, 16 h; DNA damage induced by 5-fluorouridine; Potency, µM (series often up to 46.1 µM), for inactives: top-dose activity change, negative = inhibition, usual class: inhibitors; 330,000 tested, 2.3% active; AID 504467, 2011; also: potency is read from the fitted curve at half-maximal effect; nearly all actives have a fitted effect of over 55% in size
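DMSO vehicle served as the neutral condition. Each well held 2,000 cells given 5-fluorouridine plus compound; after 16 hr at 37 °C/5% CO2, ONE-Glo was added and luciferase measured 30 min later.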
TDP1 cell CPT: qHTS for Inhibitors of human tyrosyl-DNA phosphodiesterase 1 (TDP1): qHTS in cells in presence of CPT; 420,000 tested, 12% active; chicken DT40 Tdp1-/-;hTDP1 cells + 20 nM CPT, ATP luminescence, 48 h; Potency, µM (series often up to 46.2 µM), without a hit: at the highest dose activity change, negative = growth inhibition, usual class: inhibitors; also: potency is read from the fitted curve at half-maximal effect; nearly all actives have a fitted effect of over 55% in size
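Chicken DT40 Tdp1-/- cells complemented with human TDP1, 400 cells/well, exposed to compounds plus 20 nM camptothecin for at least 48 h at 37 C; viability read as ATP content by CellTiter-Glo luminescence.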
TDP1 cell noCPT: qHTS for Inhibitors of human tyrosyl-DNA phosphodiesterase 1 (TDP1): qHTS in cells in absence of CPT. DT40 Tdp1-/- hTDP1 cells, no CPT, ATP luminescence, 48 h. Potency, µM (top dose mostly 46.2 µM), for inactives: top-dose activity change, negative = growth inhibition, hits mostly inhibitors. 420,000 tested, 15% active; also: potency is read from the fitted curve at half-maximal effect; nearly all actives have a fitted effect of over 55% in size
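Readout: luminescence from CellTiter-Glo after 30 min in the dark at RT. Cells: DT40 Tdp1-/- with stable hTDP1, 400/well. Exposure: compounds alone, ≥48 hr, 37 °C.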
VP16 counter: VP16 counterscreen qHTS for inhibitors of ROR gamma transcriptional activity. Drosophila S2 Gal4-VP16 UAS-luciferase, luminescence, 20 h. Potency, µM (series often up to 53.6 µM), inactives show at the highest dose activity, negative = inhibition, actives largely listed as inhibitors. 310,000 tested, 3.5% active;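 also: Gal4-VP16 expression switched on by copper sulfate through the metallothionein promoter; potency is read from the fitted curve at half-maximal effect; nearly all actives have a fitted effect of over 50% in size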
RORg inh: qHTS for inhibitors of ROR gamma transcriptional activity. AID 2551, 2010. Potency, µM (series often up to 53.6 µM), for the others: at the top dose activity change, negative = inhibition, hits mostly inhibitors. Drosophila S2 Gal4-RORgamma UAS-luciferase reporter, 20 h. 310,000 tested, 5.4% active; also: potency is read from the fitted curve at half-maximal effect; nearly all actives have a fitted effect of over 60% in size
Target sequence (P51450 whole entry, looked up, the tested form may be a part): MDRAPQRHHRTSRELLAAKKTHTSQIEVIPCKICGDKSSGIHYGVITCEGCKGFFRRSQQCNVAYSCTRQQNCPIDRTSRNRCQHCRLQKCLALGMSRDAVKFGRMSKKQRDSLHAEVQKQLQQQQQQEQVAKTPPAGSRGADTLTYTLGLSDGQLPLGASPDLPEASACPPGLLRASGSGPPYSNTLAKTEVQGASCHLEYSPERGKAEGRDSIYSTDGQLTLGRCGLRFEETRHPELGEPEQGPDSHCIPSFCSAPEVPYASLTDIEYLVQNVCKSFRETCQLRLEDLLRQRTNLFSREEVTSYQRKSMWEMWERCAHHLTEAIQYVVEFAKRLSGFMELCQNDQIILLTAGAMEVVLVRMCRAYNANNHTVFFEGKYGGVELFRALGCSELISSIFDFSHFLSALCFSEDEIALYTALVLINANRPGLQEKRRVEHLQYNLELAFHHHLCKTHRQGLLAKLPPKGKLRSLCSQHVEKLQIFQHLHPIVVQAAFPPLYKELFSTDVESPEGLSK
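In this cell-based reporter format, copper sulfate (700 uM final) drives Gal4–ROR gamma fusion expression from a metallothionein promoter in Drosophila Schneider cells; compounds preincubated 1 hr, reporter read after 20 hr at ambient temperature.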
IL1B secr inh: qHTS for Inhibitors of Inflammasome Signaling: IL-1-beta AlphaLISA Primary Screen; AID 743279, 2014; activity change, % at 57.5 µM; 360,000 tested, 4.7% active; THP-1 LPS/ATP IL-1B secretion, AlphaLISA, 16 h; active compounds read low; in the data active = activity change below about -50%; inconclusive = mostly about -30% to -49%
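THP-1 cells pretreated 1 hr with compounds (up to 57.5 uM final), then stimulated with LPS (250 ng/mL final) plus ATP (1.25 mM final); secreted IL-1B measured by AlphaLISA after 16 hr, decreased signal indicating inhibition.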
Starred values were filed as active, the others as inactive; ? = inconclusive; . = no result given; [ ] = another dose, or the depositor's remark. Unless noted, calls follow the shape of the dose curve; as a rule, active = well fitted curve in the direction sought with a large enough effect; inconclusive = small, poorly fitted or top-dose-only effect, or another doubt; inactive = no such curve, though single readings can be large; an effect the other way counts as inactive or inconclusive. % is scaled to controls: 0 for no effect and ±100 for the full control effect.

SMILES	ELG1 repair inh	TDP1 cell CPT	TDP1 cell noCPT	VP16 counter	RORg inh	IL1B secr inh
Cc1cccc(C(=O)Oc2ccc(/C=N/NC(=O)c3ccccc3O)cc2)c1	?	-5%	?	3.5µM*	3.5µM*	-26
O=C(CN1C(=O)NC2(CCCC2)C1=O)Nc1cc(C(F)(F)F)ccc1N1CCCCC1	0%	?	-20%	.	.	-72*
Cc1ccc(C(=O)/C=C/c2c[nH]c3ccccc23)cc1	?	-9%	-18%	-10%	?	-14
COc1ccc(NC(=S)NCc2cccn2C)cc1	?	1%	-7%	-2%	-27%	-2
COC(=O)[C@]1(Cc2ccccc2)N[C@H](CN(C)S(=O)(=O)c2ccc(F)cc2)[C@@H]2C(=O)N(C)C(=O)[C@@H]21	3%	-5%	-4%	.	.	6
CCCCC[C@H](O)/C=C/[C@@H]1[C@H]2C/C(=C/CCCC(=O)O)O[C@H]2C[C@H]1O	.	12%	-1%	-13%	6%	.
COc1ccc(-n2cc(-c3ccccc3)nc2SC)cc1	?	?	1%	-4%	-40%	-20
O=C(c1ccco1)N1CCN(C(c2ccccc2Cl)c2nnnn2Cc2cccs2)CC1 (stereo not drawn)	?	?	26µM*	2%	?	-3
FC(F)(F)c1ccc(CN2C[C@@H]3C(c4ccc(Cl)nc4)C4(c5cccnc5)CC3(C4)[C@H]2c2ccccc2)cc1 (stereo partly drawn)	1%	?	16µM*	-18%	-3%	-12
COc1ccc(NC(=O)c2oc3ccccc3c2NC(=O)c2cc(C)cc(C)c2)c(OC)c1	.	3%	-29%	.	.	.
N#CC1=C(N)NC(SCC(=O)Nc2ccccc2)=C(C#N)C12CCCCC2	?	?	23µM*	-16%	?	0
O=C(c1ccc([N+](=O)[O-])s1)N1CCN(c2cccc(Cl)c2)CC1	?	21µM*	21µM*	-19%	-24%	-58*
CC12CCC=CC1C(c1cccc(Br)c1)N(Cc1ccccc1)C2=O (stereo not drawn)	.	.	.	13µM*	?	.
COc1cc2c(cc1OC)C(C)N(CC(=O)Nc1ccc(C)c(S(=O)(=O)N3CCOCC3)c1)CC2 (stereo not drawn)	?	?	16µM*	-23%	23%	-3
COc1ccc(N(CC(=O)NCCSc2ccccc2)S(C)(=O)=O)cc1	-5%	0%	-8%	-11%	9%	-11
O=C(CN1C2CCCC1CC(NC(=O)C1CCCCC1)C2)Nc1ccccc1C(F)(F)F (stereo not drawn)	15µM*	23µM*	15µM*	?	?	?
CC1CCC(NC(=O)COC(=O)C2=NN(c3ccccc3)C(=O)CC2)CC1 (stereo not drawn)	-3%	-10%	11%	.	.	17
CCCCn1c(=N)n(CC(O)c2ccccc2)c2ccccc21 (stereo not drawn)	?	15µM*	23µM*	-7%	16%	-67*
CCn1c(-c2ccccc2)ccc(C#N)c1=O	21%	13%	-3%	-7%	-13%	14
CC(C)CC1C(=O)N(Cc2cn(Cc3ccco3)nn2)CCS(=O)(=O)N1Cc1ccc(-c2cccc(N(C)C)c2)cc1 (stereo not drawn)	.	?	13µM*	.	.	0
Cc1ccc(NC(=O)CN(C)CC(=O)Nc2cccc(F)c2)cc1S(=O)(=O)N1CCCCCC1	?	?	?	7%	4%	-77*
COc1ccc(-c2nc3ccccc3s2)cc1NC(=O)c1cccc([N+](=O)[O-])c1C	.	-14%	-11%	.	.	.
Cc1ccc(N2CC(C(=O)Nc3ccc(Br)cc3)CC2=O)cc1 (stereo not drawn)	.	-30%	-28%	.	.	.
CCOc1ccc(-c2nc(CNC(=O)NC3CCCCC3)c(C)o2)cc1	.	-10%	6%	.	.	.
CC(OC(=O)Cn1[nH]c(=O)c2ccccc2c1=O)C(=O)Nc1ccc(F)cc1Cl (stereo not drawn)	25%	-1%	-10%	.	.	5
SMILES	ELG1 repair inh	TDP1 cell CPT	TDP1 cell noCPT	VP16 counter	RORg inh	IL1B secr inh
COc1ccc(N(C)C(=O)c2ccc3nc(-c4ccccc4)c(-c4ccccc4)nc3c2)cc1	-17%	?	18µM*	3%	11%	0
COc1ccc(S(=O)(=O)N2CCC(C(=O)Nc3ccccc3C)CC2)c2cccnc12	18µM*	-23%	-20%	15%	-1%	8
CCOC(=O)CC(NC(=O)c1cccc2c1C(=O)N(Cc1cccnc1)C2)c1ccc(OCC)c(OC)c1 (stereo not drawn)	-20%	-3%	?	2%	11%	-14
CCN(CC)S(=O)(=O)c1cccc(-c2nnc(SCc3nnc(-c4cccs4)o3)n2N)c1	21µM*	0%	-6%	-7%	?	24
COc1cc2nc(SCC(=O)NCCc3ccccc3)n(Cc3ccco3)c(=O)c2cc1OC	?	-16%	-5%	21%	1%	-2
COC(=O)c1c(NC(=O)CSc2ncnc3ccccc23)sc(C)c1C	.	18µM*	23µM*	.	.	12
CS(=O)(=O)Nc1cccc(C2=NN(C(=O)c3cccc([N+](=O)[O-])c3)C(c3cccs3)C2)c1 (stereo not drawn)	13µM*	?	?	-1%	-4%	?
CN1CCN(c2ccc([N+](=O)[O-])cc2C(=O)c2ccccc2)CC1	-7%	?	?	-28%	-2%	12
CCOc1ccc2nc(NS(=O)(=O)Cc3ccccc3)sc2c1	?	3.3µM*	4.6µM*	14%	-13%	36
COC(=O)c1c(NC(=O)CC2Nc3cc(C)c(C)cc3NC2=O)sc(C)c1C (stereo not drawn)	17%	21µM*	?	-8%	64%	7
CCN(CC)S(=O)(=O)c1ccc(C(=O)/C=C/c2ccc(-c3ccc([N+](=O)[O-])cc3)o2)cc1	-3%	?	6.5µM*	6%	-29%	0
CCn1c(COc2cccc(C)c2C)nnc1SCC(=O)Nc1cc(C)on1	-13%	0%	-27%	-7%	-17%	-13
CCCCC[C@@H](C)N1C[C@H](COCc2ccccc2)Oc2cc(N3CCC[C@H]3CO)ccc2S1(=O)=O	.	9.2µM*	16µM*	.	.	22
O=C(Nc1cccc(S(=O)(=O)NC2=NCCCCC2)c1)c1cc(-c2ccccc2Cl)nc2ccccc12	23µM*	?	?	6%	2%	-11
COc1ccc(-n2cc(-c3ccccc3)[n+]3c2CCCCC3)cc1	?	5.8µM*	1.2µM*	?	4%	?
CC1CCC/C(=N/NC(=O)c2ccccc2-n2cccc2)C1 (stereo not drawn)	-2%	2%	-19%	-13%	-10%	0
Cc1cc(O)ccc1NC(=S)NC(=O)c1cncc(Br)c1	-8%	15µM*	16µM*	0.56µM*	0.79µM*	15
Cc1c(CCO)c(=O)n2c([nH]c3ccccc32)c1C#N	-23%	-18%	5%	-10%	2%	-3
CC(C)(C)n1nnnc1C(c1ccccc1)N1CCN(C(=O)C2CCCO2)CC1 (stereo not drawn)	.	9%	-2%	.	.	23

Screening data as filed in PubChem.
